Structures are written as SMILES. Values joined by “and” are separate entries in the source; they are usually repeats but may differ in a detail not shown here. Equal entries are not always repeated. In all, about 310,000 compounds went through this assay and about 1,900 (0.61%) were called active. Another 8% or so got no clear call; they are omitted. The call rests on the fitted dose curve; tested in A549 cells. The entries come from a sample that favours actives as a whole. Where a call stands in place of a potency, no number is given. The source holds several records for some structures; these can differ, active in one and inactive in another.

The source of these data is PubChem BioAssay AID720579 (National Center for Advancing Translational Sciences (NCATS), 2013).
Potency means the concentration at half of the fitted maximal effect.

The assay in a line: qHTS for Stage-Specific Inhibitors of Vaccinia Orthopoxvirus: mCherry Reporter Primary qHTS. Further: nearly all actives have a fitted effect of over 35% in size. To be noted: Vaccinia virus mCherry reporter infection, fluorescence; series mostly up to 36.5 µM. (In general: Quantitative high-throughput screening tests each substance at several concentrations.)
Regarding `N#CCc1ccc(OC(=O)c2cccnc2)cc1`, the Potency entry was “inactive”.
On to `Fc1ccc(/C=N/Nc2nc(-c3cccnc3)nc3ccccc23)cc1`, for which the outcome is “inactive [at 7.34 µM]”.
On to `COc1cccc(CNCCc2c[nH]c3ccccc23)c1OCc1ccccc1F`, for which the Potency was 10 µM (active).
As for `C/C(=N\NC(=O)Cc1ccc(Br)cc1)c1cccnc1`, the Potency result is “inactive”.
With `COC1CC(OC2CC[C@@]3(C=O)C4CC[C@]5(C)C(C6=CC(=O)OC6)CC[C@@]5(O)C4CC[C@]3(O)C2)OC(C)C1O` (stereo partly specified), the Potency is 2.51 µM (active).
For `COc1cccc(C(=O)Nc2nc3ccc(S(C)(=O)=O)cc3s2)c1`, the Potency result was “inactive”.
With `O=C(NNC(=O)c1ccccc1O)c1ccccc1O`, the Potency is 15.8 µM (active).
As for `COc1ccc(NC(=O)c2sc(=O)n(Cc3ccc(S(=O)(=O)N(C)C)cc3)c2C)cc1`, the Potency result is “inactive”.
As to `CCc1nc2ccc(C(=O)NC3CCN(Cc4ccccc4)CC3)cn2c1N(CC)CCOC`, the Potency result is “inactive”.
`O=C(NC1=CC(=O)c2ccccc2C1=O)c1ccccc1`: the Potency is 7.94 µM (active).
In the case of `CCc1oc(-c2ccc(OC)cc2)c(C(=O)OCCCCCO)c1C(C)OCCO` (stereo unspecified), the Potency entry was “inactive”.
In the case of `CC(C)(C)c1cc(C(=O)N/N=C/c2ccc([N+](=O)[O-])s2)n[nH]1`, the Potency is 11.2 µM (active).
As to `O=C(C1CC(=O)N(C2CCCC2)C1)N1CCN(c2cccc(C(F)(F)F)c2)CC1` (stereo unspecified), the Potency was 10 µM (active).
With `CC(=O)c1ccc(Nc2nc(C(N)c3ccccc3Cl)cs2)cc1` (stereo unspecified), the Potency result is “inactive”.
As for `C/C=C/C(=O)OCc1csc(CC(=O)Nc2ccccc2C)n1`, the Potency is 5.01 µM (active).
`COC(=O)[C@]12CCCCC=C1N(Cc1ccc(Cl)cc1Cl)C(=O)[C@H](CC(=O)NCc1cccc3ccccc13)C2`: the Potency result was “inactive”.
In the case of `CC1(C(=O)O)CCCN(C(=O)/C=C/c2ccccc2)C1` (stereo unspecified), the Potency entry was “inactive”.
Consider `CC(C)C[C@@H](COCc1ccc(Cl)cc1)N1CCN(C(=O)c2ccc(Cl)cc2Cl)CCC1=O`, for which the Potency result was “inactive”.
Consider `O=C1NC(Cc2ccccc2)c2nc3ccc(Br)cc3c(=O)n2-c2cc3ccccc3cc21` (stereo unspecified), for which the Potency entry was “inactive”.
On to `O=C(COC(=O)COc1cc(Cl)c(Cl)cc1Cl)NC1CC1`, for which the Potency result was “inactive”.
Consider `Cc1ncc(CO)c(/C=N/NC(=O)c2cccc(S(=O)(=O)N3CCCC3)c2)c1O`, for which the Potency entry is “inactive”.
On to `CC1(C(=O)Nc2cccc(Oc3ccccc3)c2)CCN1Cc1ccccc1Cl` (stereo unspecified), for which the Potency entry was “inactive”.
As for `COC(=O)[C@]12CCCCC=C1N(Cc1ccco1)C(=O)[C@H](CC(=O)NCCCCc1ccccc1)C2`, the Potency entry was “inactive”.
Consider `COc1cc(C)c(CN2CCN(C(=O)CCC(=O)c3ccc(C)s3)CC2)cc1OC`, for which the Potency result is “inactive”.
Same read-out and setting: in the case of `CCCCN(C(C)=O)c1ccc2c(c1)C1CC2CCN1Cc1ccccc1` (stereo unspecified) it was “inactive”.
Take `OCCC#Cc1ccc(N2C(c3ccsc3)=Cc3ccc(F)cc3C2c2c[nH]c3ccccc23)cc1` (stereo unspecified): the Potency entry is “inactive”.
`COC(=O)[C@]12CCCCC=C1N(CCC1=CCCCC1)C(=O)[C@H](CC(=O)N1CCSCC1)C2`: the Potency result is “inactive”.
For `Cc1ccc(-c2ccnc(-n3ncc(C(=O)N(C)Cc4cccc5ncccc45)c3C3CC3)n2)o1`, the Potency result is “inactive”.
With `CCOC(=O)c1cc2cc(OC)ccc2n1C1CCN(C)CC1`, the Potency entry is “inactive”.
For `CC(C)c1cc(N=O)cc(C(C)C)c1O`, the Potency entry was “inactive”.
On the same count and under the same terms, in the case of `COc1ccccc1Oc1nc(-c2cccnc2)nc2ccccc12` it was “inactive”; in that of `CCc1ccc2c(c1)NC(=O)C2(C)Cc1ccc(OC(F)(F)F)cc1` (stereo unspecified), “inactive”; in that of `CCc1nc2c(OCc3ccc(C(=O)OC)cc3)cccn2c1N(C)C(=O)C(C)C`, “inactive”.
With `CN(C)CCNC(=O)Nc1cccc(Cl)c1Cl`, the Potency entry was “inactive”.
As for `CCc1nc2ccc(C(=O)NCc3ccc(OC)cc3)cn2c1N(CC)Cc1cccc(Br)c1`, the Potency result is “inactive”.
With `CCOc1ccc(C(=O)NC(C(=O)NCc2ccccn2)C(C)C)cc1` (stereo unspecified), the Potency result is “inactive”.
The same measure, in the same setting: the entry for `O=C(/C=C/c1ccc(Cl)c([N+](=O)[O-])c1)c1ccc(O)cc1` is “inactive”; for `c1ccc2c(c1)[I+]c1ccccc1-2` it is “inactive and 12.6 µM (active)”.
On to `CC1(Oc2ccc(Cl)cc2)CCN(Cc2csc3ccccc23)C1` (stereo unspecified), for which the Potency result is “inactive”.
For the compound `O=C(CNC(=O)c1cccnc1)N/N=C/c1cccnc1`, the Potency entry is “inactive”.
Turning to `CSc1ccc(CN2CCC2(C)C(=O)Nc2ccc(C)c(O)c2)cc1` (stereo unspecified), the Potency result is “inactive”.
`CC(C)NC(=O)C1(C)CCCCCN1C(=O)c1ccc(-c2ccccc2)cc1` (stereo unspecified): the Potency result is “inactive”.
Turning to `COc1ccc2c(Cl)c(-c3nnco3)sc2c1`, the Potency entry is “inactive”.
As for `NC(=S)NN=C1CCCC(C(F)(F)F)C1` (stereo unspecified), the Potency is 10 µM (active).
On to `CCCCCCN1CCN(C2CN(Cc3cn(CCCCCC)nn3)S(=O)(=O)C2)CC1` (stereo unspecified), for which the Potency result is “inactive”.
Same read-out and setting: the figure for `C#CCSc1nnc(-c2sc3ccccc3c2Cl)o1` is 11.2 µM (active).
Turning to `COCc1cccc(-c2csc(C(O)c3ccc(F)cc3)n2)c1` (stereo unspecified), the Potency entry is “inactive”.
Regarding `COc1ccc(-c2nnc(-c3ccc4ccccc4c3)o2)cc1`, the Potency entry was “inactive”.
For `CC1(C(=O)O)CCN1C(=O)/C=C/c1ccccc1` (stereo unspecified), the Potency entry was “inactive”.
`COc1ccc(-c2nnc(SC(C)C#N)o2)cc1` (stereo unspecified): the Potency was 11.2 µM (active).
As to `O=C(Nc1cccc(NC(=O)c2ccc(Br)cc2)c1)c1ccccc1`, the Potency result was “inactive”.
In the case of `CC1=C(C(=O)Nc2ccccc2)SCCO1`, the Potency entry is “inactive”.
As to `Cc1cc(-c2ccc(C)c(S(=O)(=O)N3c4ccccc4CC3C)c2)on1` (stereo unspecified), the Potency entry is “inactive”.
Still for that read-out and setting: the entry for `Cc1ccc2nc(-c3ccco3)c(Cc3cccc(Cl)c3)n2c1` is “inactive”; for `O=C(C(=O)N1CCC(c2ccccc2)CC1)c1ccccc1` it is “inactive”.
On the same count and under the same terms, the entry for `O=C(NCCOc1ccccc1)N1[C@H]2CC[C@@H]1C=C(c1ccc(F)cc1OCc1ccccc1)C2` is “inactive”.
For `O=C(C1CC(=O)N(C2CCCCC2)C1)N1CCN(c2ccccc2)CC1` (stereo unspecified), the Potency entry is “inactive”.
For the compound `O=C(C1CC(=O)N(c2ccc(F)cc2)C1)N1CCN(c2ccccc2)CC1` (stereo unspecified), the Potency result is “inactive”.
As for `CN(N=O)c1ccc(C=C2c3ccccc3-c3ccccc32)cc1`, the Potency result is “inactive”.
The same measure, in the same setting: in the case of `Cc1ccc(NC(=O)Cn2sc3ccccc3c2=O)cc1` it was “inactive”; in that of `COC(=O)Cc1ccc(Oc2ncc(C(F)(F)F)cc2Cl)cc1`, “inactive”.
As for `N=C1c2ccccc2-c2ccccc21`, the Potency entry is “inactive”.
On to `Cc1nn(-c2ccccc2)c(C)c1NC(=O)CCl`, for which the Potency is 10 µM (active).
Same read-out and setting: the entry for `COc1cccc(-c2cnc3c(NC(C)=O)cc(-c4cccc(NC(C)=O)c4)cn23)c1` is “inactive”.
As for `COc1ccc2[nH]c(C(=O)N3CCN(C)CC3)c(C)c2c1`, the Potency result was “inactive”.
In the case of `Cn1nccc1CNC(=O)c1ccnn1C`, the Potency result is “inactive”.
As to `COc1cccc(NC(=O)C2(C)CCN2C(=O)CCC2CCCC2)c1` (stereo unspecified), the Potency result is “inactive”.
In the case of `CCc1nc2c(OCc3cccc(OC)c3)cccn2c1N(C)C(=O)C(C)C`, the Potency result was “inactive”.
On to `CN1CC[C@H](c2c(O)cc(O)c3c(=O)cc(-c4ccccc4Cl)oc23)[C@H](O)C1`, for which the Potency was 0.316 µM (active).
Take `COc1cccc(-c2nc(Nc3ccncc3)c3ccccc3n2)c1`: the Potency entry is “inactive”.
For the compound `COC(=O)c1ccc(NCc2cc(O)ccc2O)cc1`, the Potency was 10 µM (active).
`Cc1ccc(-c2nnc(SCc3ccccc3C)o2)cc1`: the Potency entry is “inactive”.
Take `COc1ccccc1/C=N\Nc1cc(C)nc(-n2nc(C)cc2C)n1`: the Potency was 5.62 µM (active).
Take `COc1ccc(CN(Cc2ccccc2)C(=O)c2ccc(O)cc2)cc1COc1ccc(NC(C)=O)cc1`: the Potency result was “inactive”.
For the compound `CC1C(C)N(C(=O)CCl)c2ccccc2N1C(=O)CCl` (stereo unspecified), the Potency was 8.91 µM (active).
As for `Oc1ccc(/C=N/Nc2ccc(C(F)(F)F)cn2)cc1O`, the Potency is 10 µM (active).
Consider `CCOC(=O)[C@]12CCCC=C1N(Cc1ccc(Cl)cc1Cl)C(=O)[C@H](CC(=O)N1CCCCC1)C2`, for which the Potency result was “inactive”.
On to `OC[C@@H]1CN(Cc2cccs2)C[C@H](n2cnc3c(NC4CCCC4)ncnc32)O1`, for which the Potency entry was “inactive”.
As for `CN(C(=O)c1cccc(NC(=O)Cc2ccc(NC(=O)C3CCN(C(=O)C4CCCCC4)CC3)cc2)c1)C1CCC1`, the Potency entry was “inactive”.
With `CC(=O)c1cccc(-c2cnc3c(NC=O)cc(-c4ccccc4Oc4ccccc4)cn23)c1`, the Potency entry is “inactive”.
In the case of `CCCOc1ccc(F)cc1-c1cc(C(=O)NCc2ccc(F)cc2)[nH]n1`, the Potency result was “inactive”.
Take `Cc1nccc(-c2ccc(-n3c(C)ccc3C)cc2)n1`: the Potency result is “inactive”.
On to `COc1ccc2sc(-c3ccc(N(C)C)cc3)c(-c3ccc4cc[nH]c4c3)c2c1`, for which the Potency result was “inactive”.
Regarding `CC(=O)C1=CCC(c2ccccc2)N(S(=O)(=O)c2ccc(C)cc2)C1` (stereo unspecified), the Potency result is “inactive”.
Regarding `CCN(CC)S(=O)(=O)c1cc(C(=O)Nc2cc(S(=O)(=O)N3CCOCC3)ccc2N2CCCC2)ccc1F`, the Potency result was “inactive”.
Still for that read-out and setting: the figure for `CN(C)S(=O)(=O)c1cccc(NC(=O)Cc2ccsc2)c1` is 12.6 µM (active); for `COc1ccc(CN2CCOC2=O)cc1OC` it is “inactive”.
`CN(Cc1ccccc1)c1ccc(/C=C/c2ccnc3ccccc23)cc1`: the Potency result is “inactive”.
On the same count and under the same terms, the entry for `Cc1cccc(CNC(=O)c2cnn(-c3nccc(-c4ccccc4F)n3)c2C2CC2)n1` is “inactive”; for `CN(C(=O)CN1CCN(c2cc(-c3ccc(OCc4ccccc4)cc3)ncn2)CC1)c1ccccc1` it is 7.94 µM (active); for `CN(C(=O)c1cccc(NC(=O)Cc2cccc(NC(=O)C3CCCN(C(=O)C4CC4)C3)c2)c1)C1CCC1` (stereo unspecified) it is “inactive”.
Turning to `CC(=O)NCCNC(=O)c1cc(-c2cccc3ccccc23)nc2ccccc12`, the Potency entry is “inactive”.
For the compound `Cc1ccc(NC(=O)c2cc(-c3ccccc3O)n[nH]2)cc1C`, the Potency result is “inactive”.
Regarding `O=[N+]([O-])c1ccc(F)cc1Oc1nc(-c2cccnc2)nc2ccccc12`, the Potency is 3.55 µM (active).
Turning to `CCOC(=O)N/N=C/c1cccnc1`, the Potency entry is “inactive”.
Turning to `COc1cc(C=C(OC(C)=O)c2ccc3c(c2)OCO3)cc(OC)c1OC`, the Potency result is “inactive”.
Take `O=C(Nc1cc(Br)ccc1F)c1nc[nH]c1C(=O)NCc1ccccc1`: the Potency entry was “inactive”.
On to `COc1ccc2c(c1)Cc1sc(NC(=O)c3ccccc3Br)nc1-2`, for which the Potency is 11.2 µM (active).
`CN1CCc2cc3c(cc2[C@H]1[C@@H]1OC(=O)c2c1ccc1c2OCO1)OCO3`: the Potency entry is “inactive”.
For the compound `Cc1nc2ccccc2cc1C(=O)N/N=C/c1ccc([N+](=O)[O-])cc1`, the Potency result was “inactive”.
As to `COc1ccc(Cn2c(=O)[nH]c3cc(C(=O)N4CCN(C(=O)c5ccco5)CC4)ccc3c2=O)cc1`, the Potency entry was “inactive”.
